# Results published in PubChem BioAssay (Tox21).
# Several values for one entry are separate records, joined by “and”; a condition that tells them apart may be missing. Equal entries are not always repeated. Records with an inconclusive call do not appear. Entries that show only a call come without a potency. A structure can be active in one record and inactive in another. Activity calls are given as the source filed them. Calls follow the shape of the full dose curve.
# Test: qHTS assay for small molecule agonists of the p53 signaling pathway - cell viability (AID 651633); also: nearly all actives have a fitted effect of over 30% in size
# Details: p53RE-bla HCT-116 viability, ATP luminescence, 16 h; series mostly up to 83.3 µM
# In short: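 p53RE-bla cells, seeded at 4,000 per well and rested 5 h at 37 C/5% CO2, received compounds in DMSO for 16 h at 37 C. CellTiter-Glo was then added, and luminescence was read after 30 min at room temperature to gauge cytotoxicity.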
# Potency is read from the fitted curve at half-maximal effect.
row,SMILES,Potency
1,Nc1ncn([C@@H]2O[C@H](CO)[C@@H](O)[C@H]2O)c(=O)n1,668 nM (active) and inactive
2,OC1CCCCCCCCCCC1,inactive
3,O=CCc1ccccc1,inactive
4,Nc1ccc(Cl)cc1Cl,inactive
5,COC(=O)c1ccccc1,inactive
6,CCC(C)(O)CCCC(C)C (centres undefined),inactive
7,Cc1ncc[nH]1,inactive
8,CC(C)OC=O,inactive
9,c1ccc2c(c1)c1cccc3ccc4cccc2c4c31,3.04 µM (active) and inactive
10,Brc1cc(Oc2cc(Br)c(Br)c(Br)c2Br)c(Br)c(Br)c1Br,inactive
11,CCCCC(CC)COC(=O)c1ccc(N(C)C)cc1 (centres undefined),inactive
12,CC(=O)CC/C=C(\C)CCC=C(C)C,inactive
13,O=C1c2cccc(O)c2C(=O)c2c(O)cccc21,inactive
14,CN(C)c1nc(N(C)C)nc(N(C)C)n1,inactive
15,O=C=Nc1ccc(Cc2ccc(N=C=O)cc2)cc1,inactive
16,CCCCOCCOCCO,inactive
17,CC(=O)Oc1ccccc1C(=O)Nc1ncc([N+](=O)[O-])s1,9.44 µM (active) and inactive
18,CN(C)CCN(Cc1cccs1)c1ccccn1,inactive
19,CCOCCOCCO,inactive
20,CC(C)Oc1ccc2c(=O)c(-c3ccccc3)coc2c1,inactive

row,SMILES,Potency
1,CC(C)=CCCC(C)CCO (centres undefined),inactive
2,O=S(=O)(O)c1ccc(O)cc1,inactive
3,Nc1ncnc2nc[nH]c12,inactive
4,CC(CCC(=O)O)(c1ccc(O)cc1)c1ccc(O)cc1,inactive
5,O=C(Nc1ccc(Cl)cc1)Nc1ccc(Cl)c(Cl)c1,inactive
6,O=CCCCC=O,inactive
7,c1ccc2c(c1)Oc1ccccc1S2,inactive
8,CCCCCCCCCCCO,inactive and 61.1 µM (active)
9,CC(C)=CCC/C(C)=C\CO,inactive
10,C[C@]12CCC(=O)C=C1CC[C@@H]1[C@@H]2C(=O)C[C@@]2(C)[C@H]1CC[C@]2(O)C(=O)CO,inactive
11,COc1ccc(C(=O)CC(=O)c2ccc(C(C)(C)C)cc2)cc1,inactive
12,Cc1ccc(C)c(O)c1C,inactive
13,CCC(C)OC(=O)c1ccc(O)cc1 (centres undefined),inactive
14,C[Si](C)(C)O[Si](C)(C)C,inactive
15,CC(C)OB(OC(C)C)OC(C)C,inactive
16,CCCCC(CC)COP(=O)(OCC(CC)CCCC)OCC(CC)CCCC (centres undefined),inactive
17,CCC(C)CO (centres undefined),inactive
18,O=C(Nc1ccc([N+](=O)[O-])cc1Cl)c1cc(Cl)ccc1O,94.4 nM (active) and 96.9 nM (active)
19,Cc1c(OCC(F)(F)F)ccnc1CS(=O)c1nc2ccccc2[nH]1 (centres undefined),inactive
